Measured values reported in PubChem BioAssay (NCATS).
Inconclusive results are not listed. Unmarked numbers belong to inactive results. Calls of active or inactive are those of the source. Calls come from the whole dose curve; as a rule, active = well fitted curve in the direction sought with a large enough effect; inconclusive = small, poorly fitted or top-dose-only effect, or another doubt; inactive = no such curve, though single readings can be large; an effect the other way counts as inactive or inconclusive.

experiment: S16 Schwann cell viability assay (CellTiter-Glo assay) (AID 624031); conditions: S16 rat Schwann cells viability, 24 h; series mostly up to 57.5 µM; activity change, negative = cytotoxicity: at the top concentration;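 note: native untransfected S16 rat Schwann cells; cellular ATP luminescence as a viability measure; plate controls were DMSO-treated cells for no effect and cell-free wells for full effect; nearly all actives have a fitted effect of over 70% in size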
Method in brief: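 Rat S16 Schwann cells without reporter constructs received compound or DMSO for 24 h at 37 °C under 5% CO2. Cellular ATP was then quantified by CellTiter-Glo luminescence, with vehicle wells defined as 0% activity and cell-free wells as reference.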

| SMILES | activity change, negative = cytotoxicity |
| --- | --- |
| C[C@H](N)Cc1ccccc1 | 3.03% |
| C[C@]12C=CC(=O)C=C1CC[C@@H]1C2CC[C@]2(C)OC(=O)CCC12 (stereo not given in full) | 4.06% |
| OCC(O)[C@H]1O[C@@H]2O[C@H](C(Cl)(Cl)Cl)O[C@@H]2[C@H]1O (stereo not given in full) | 3.07% |
| CC1(C)[C@@H](C=C(Cl)Cl)[C@@H]1C(=O)OCc1c(F)c(F)cc(F)c1F | -11.2% |
| CC1(C)S[C@@H]2[C@H](N)C(=O)N2C1C(=O)O (stereo not given in full) | -2.7% [at 25.7 µM] |
| C=C1Nc2ccccc2C(=O)N1c1ccccc1C | 7.02% |
| CC1OC(O[C@H]2C[C@@H](O)[C@]3(CO)[C@@H]4C(CC[C@]3(O)C2)[C@@]2(O)CC[C@H](C3=CC(=O)OC3)[C@@]2(C)C[C@H]4O)C(O)C(O)C1O (stereo not given in full) | 17.4% |
| O=[N+]([O-])OC1CO[C@H]2C(O[N+](=O)[O-])COC12 (stereo not given in full) | 10.6% |
| CCOC(=O)/C=C(C)/C=C/CC(C)CCCC(C)C (stereo not given) | 7.64% |
| [S]=[Sb][S][Sb]=[S] | 2.45% |
| CN1C2CCC1C(C(=O)O)C(OC(=O)c1ccccc1)C2 (stereo not given) | 1.85% |
| Cc1ccc2c(c1)[C@@H]1CN(C)CC[C@H]1N2 | -15.9% |
| C=CC[N+]1(C)CCC23c4c5ccc(O)c4O[C@H]2C(=O)CC[C@@]3(O)C1C5 (stereo not given in full) | 3.93% |
| OC[C@@H](O)[C@H]1O[C@@H]2OC(C(Cl)(Cl)Cl)O[C@H]2[C@H]1O (stereo not given in full) | -9.86% |
| CCCCCCC(=O)O[C@H]1CC[C@H]2[C@@H]3CCC4CC(=O)C=C(C)[C@]4(C)[C@H]3CC[C@]12C (stereo not given in full) | 0% |
| CCCN1CCCC2Cc3nc(N)ncc3CC21 (stereo not given) | 9.22% |
| COc1ccc2c3c1O[C@H]1[C@@H](O)C=C[C@H]4C(C2)NCCC341 (stereo not given in full) | 0.152% |
| CCCCCC(O)C1C(=O)OC(C)C(O)\C=C/C=C\C=C/C=C\C=C(\C)C(O)C(O)C(O)CC(O)CC(O)CC(O)CC(O)CC1O (stereo not given) | 4.69% |

experiment: S16 Schwann cell PMP22 intronic element firefly luciferase assay (AID 624032); conditions: S16 rat Schwann cells, PMP22 element FLuc, 24 h; series mostly up to 57.5 µM; activity change, negative = inhibition: at the top concentration; note: nearly all actives have a fitted effect of over 30% in size; note: potency is the fitted concentration of half-maximal effect;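 for activity change, negative = inhibition: plate controls were DMSO for no effect and PTC124 positive control mean for full effect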
Method in brief: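 Rat S16 Schwann cells stably carrying firefly luciferase driven by a PMP22 intronic element, in 10% FBS, treated 24 h at 37 C. ONE-Glo luminescence normalized to PTC124 control and DMSO (0%); curves classed by r2, magnitude and activity.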

| SMILES | activity change, negative = inhibition | Potency |
| --- | --- | --- |
| C[C@H](N)Cc1ccccc1 | 16.6% |  |
| C[C@]12C=CC(=O)C=C1CC[C@@H]1C2CC[C@]2(C)OC(=O)CCC12 (stereo not given in full) | -3.87% |  |
| OCC(O)[C@H]1O[C@@H]2O[C@H](C(Cl)(Cl)Cl)O[C@@H]2[C@H]1O (stereo not given in full) | 17.5% |  |
| CC1(C)S[C@@H]2[C@H](N)C(=O)N2C1C(=O)O (stereo not given in full) | 14.1% [at 25.7 µM] |  |
| C=C1Nc2ccccc2C(=O)N1c1ccccc1C | -1.24% |  |
| CC1OC(O[C@H]2C[C@@H](O)[C@]3(CO)[C@@H]4C(CC[C@]3(O)C2)[C@@]2(O)CC[C@H](C3=CC(=O)OC3)[C@@]2(C)C[C@H]4O)C(O)C(O)C1O (stereo not given in full) | -19.1% |  |
| O=[N+]([O-])OC1CO[C@H]2C(O[N+](=O)[O-])COC12 (stereo not given in full) | -6.24% |  |
| CCOC(=O)/C=C(C)/C=C/CC(C)CCCC(C)C (stereo not given) | -10.8% |  |
| [S]=[Sb][S][Sb]=[S] | 11% |  |
| CN1C2CCC1C(C(=O)O)C(OC(=O)c1ccccc1)C2 (stereo not given) | -9.23% |  |
| Nc1nc(O)c(-c2ccccc2)o1 | -22.2% |  |
| C=CC[N+]1(C)CCC23c4c5ccc(O)c4O[C@H]2C(=O)CC[C@@]3(O)C1C5 (stereo not given in full) | 0.78% |  |
| OC[C@@H](O)[C@H]1O[C@@H]2OC(C(Cl)(Cl)Cl)O[C@H]2[C@H]1O (stereo not given in full) | 15.7% |  |
| CCCCCCC(=O)O[C@H]1CC[C@H]2[C@@H]3CCC4CC(=O)C=C(C)[C@]4(C)[C@H]3CC[C@]12C (stereo not given in full) |  | 11.4 µM (active) |
| CCCN1CCCC2Cc3nc(N)ncc3CC21 (stereo not given) | -16.8% |  |
| COc1ccc2c3c1O[C@H]1[C@@H](O)C=C[C@H]4C(C2)NCCC341 (stereo not given in full) | 16.1% |  |
| CCCCCC(O)C1C(=O)OC(C)C(O)\C=C/C=C\C=C/C=C\C=C(\C)C(O)C(O)C(O)CC(O)CC(O)CC(O)CC(O)CC1O (stereo not given) | 12.4% |  |
